Screens as filed in PubChem BioAssay.
ALOX12 inhib: qHTS Assay for Inhibitors of 12-hLO (12-human lipoxygenase) | Polyunsaturated fatty acid lipoxygenase ALOX12 (Homo sapiens), P18054 | purified 12-hLO, xylenol orange hydroperoxide absorbance | Potency, µM (highest dose often 57.1 µM), for inactives: at the top dose activity change, negative = inhibition, usual class: inhibitors | 150,000 compounds, 0.12% hits; note: potency is the fitted concentration of half-maximal effect; nearly all actives have a fitted effect of over 55% in size
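Hydroperoxide formation by human 12-lipoxygenase from 40 uM arachidonic acid was followed colorimetrically via ferric-xylenol orange complex, using the 573/405 nm absorbance ratio. Enzyme concentration was 150 nM, with 30 min reaction at room temperature.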
ALOX15B inhib: qHTS Assay for Inhibitors of 15-hLO-2 (15-human lipoxygenase 2); 110,000 compounds, 0.56% hits; Potency, µM (series often up to 57.1 µM), for the others: at the highest dose activity change, negative = inhibition, most hits filed as inhibitors; purified 15hLO-2, xylenol orange hydroperoxide absorbance; AID 881, 2007; Polyunsaturated fatty acid lipoxygenase ALOX15B (Homo sapiens), O15296; note: potency is the fitted concentration of half-maximal effect; nearly all actives have a fitted effect of over 60% in size
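Enzyme 50 nM, AA 45 uM, 25 mM Hepes pH 7.5 + 0.01% Triton X-100; cpd preinc 15 min RT, rxn 90 min RT; stop/detect with 200 uM XO + 300 uM Fe(II) in 50 mM H2SO4, 30 min; A573/A405.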
PNC assembly inh: High Content Assay for Compounds that inhibit the Assembly of the Perinucleolar Compartment | AID 2417, 2010 | activity change (PNC), negative = inhibition, % at 10 µM | 140,000 compounds, 3.1% hits | PC3M PTB-GFP, PNC prevalence imaging, 16 h; active compounds read low;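 active = readout at or below -70, meaning at least 70% loss of cells showing the perinucleolar compartment, a nuclear body marking cancer cells; inconclusive = readout between -30 and a set limit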;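 note: plate controls were DMSO wells for no effect and camptothecin positive control wells for full effect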
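PC3M cells stably expressing PTB-GFP, 750–1000 cells/well, treated 16 h at 37 °C with compound (23 nl of library stock), in duplicate. After paraformaldehyde fixation and Hoechst stain, imaged at 20x; PNC prevalence scored by image analysis.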
IMPase Li inh: qHTS Assay for Identifying the Cell-Membrane Permeable IMPase Inhibitors: Potentiation with Lithium; CHO-M1 cells, IP1 TR-FRET (IP-One), carbachol + lithium; AID 1457, 2008; 210,000 compounds, 0.35% hits; Potency, µM (top dose mostly 59.4 µM), for the others: at the highest dose activity, negative = IMPase inhibition, hits mostly inhibitors;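 note: IP1 builds up when IMPase is blocked and the TR-FRET signal falls; potency is the fitted concentration of half-maximal effect; plate controls were basal vehicle for no effect and high inhibitor control for full effect; nearly all actives have a fitted effect of over 50% in size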
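CHO-M1, 2000 cells/well, 16–30 h culture; cpd + low Li+, 30 min 37C; lysis with d2-IP1/Eu-anti-IP1 Ab, 10 min RT; TR-FRET 665/620 ratio and 620 channel; AC50 via Hill.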
IMPase inh: qHTS Assay for Identifying the Cell-Membrane Permeable IMPase Inhibitors. 120,000 tested, under 10 active. inhibition (IP1 accumulation), % at 46.1 µM. CHO-M1 cells, IP1 accumulation, HTRF TR-FRET ratio. Inositol monophosphatase 1 (Rattus norvegicus), P97697; active = well fitted curve in the direction sought with a large enough effect in the signal ratio, not every such curve was filed as active; inconclusive = small, poorly fitted or top-dose-only effect, or a change in a side signal; inactive = no such curve, though single readings can be large or run the other way; the % refers to the signal ratio;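 note: cells stimulated with carbachol in lithium chloride buffer; plate controls were DMSO basal wells for no effect and reference inhibitor wells for full effect; higher means more IMPase inhibition seen as more IP1 and lower FRET ratio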
Target sequence (P97697 whole entry, looked up): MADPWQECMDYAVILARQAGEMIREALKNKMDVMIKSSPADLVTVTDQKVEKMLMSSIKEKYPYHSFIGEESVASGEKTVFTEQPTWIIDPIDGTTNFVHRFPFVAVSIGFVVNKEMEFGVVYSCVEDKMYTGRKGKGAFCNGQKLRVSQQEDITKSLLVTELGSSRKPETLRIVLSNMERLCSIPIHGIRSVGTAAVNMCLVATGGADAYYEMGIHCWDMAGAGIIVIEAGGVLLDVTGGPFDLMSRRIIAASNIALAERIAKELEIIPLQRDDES
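Elevated IP1 in lysates lowers TR-FRET signal (665/620 ratio and 620 channel reported). Cells were CHO-M1, given carbachol (50 uM as added) plus 50mM LiCl, pH 7.4, 30 min, 37C; compounds titrated up to 46 uM; AC50 by Hill equation.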
* marks the source's active call; other numbers are inactive results; ? = inconclusive; nt = no result given; [ ] = remark or other dose. The full list was thinned out, with hits kept by preference. Unless noted, calls come from the whole dose curve; as a rule, active = well fitted curve in the direction sought with a large enough effect; inconclusive = small, poorly fitted or top-dose-only effect, or another doubt; inactive = no such curve, though single readings can be large; an effect the other way counts as inactive or inconclusive. Unless noted, % is set by controls: 0 for no effect and ±100 for the full control effect.

SMILES	ALOX12 inhib	ALOX15B inhib	PNC assembly inh	IMPase Li inh	IMPase inh
CN(C)C(=S)SC(=S)N(C)C	-2.9%[0.00818 µM]	-3.4%[0.0915 µM]	nt	17.5%	nt
O=C(O)NCc1ccccc1 (tested in a mixture with another compound)	0.4%[11.4 µM]	-4.6%[11.4 µM]	nt	15.5%	nt
CC1=C[N+](=O)c2ccccc2[N+]1=O	-2.5%[11.4 µM]	-8.0%[11.4 µM]	nt	0.3%	nt
O=C1C(=O)N(Cc2ccc(Cl)c(Cl)c2)c2ccccc21	?	7.94µM*	nt	30.9%	2.7
N/C(Cc1ccc(Cl)cc1Cl)=N\OC(=O)Cc1cccs1	-0.4%	nt	-123.8*	-6.5%	nt
O=C(Nc1cnn(Cc2ccc(F)cc2)c1)c1cnccn1	0.3%	-4.8%	-129.2*	22.0%[38.3 µM]	2.0
COc1ccc(CCN2C(=O)CC(Nc3ccc(N4CCOCC4)cc3)C2=O)cc1OC (stereo not given)	?	25.1µM*	10.7	5.0%[38.3 µM]	18.7
COc1ccc(C2C(C(=O)N3CCN(c4ccccc4)CC3)c3ccccc3C(=O)N2C)cc1 (stereo not given)	-3.2%	nt	-100.0*	9.6%	-0.5
C=CCOC(=O)N[C@@H](c1ccc(Br)cc1)C(C(C)=O)C(C)=O	nt	nt	nt	0.2%	nt
COc1ccc(-c2ccc3c(N)c(C(=O)NCc4ccc(Cl)cc4)sc3n2)cc1	nt	nt	nt	nt	-8.5
COCC(=O)Nc1ccc(-c2cn3cccnc3n2)cc1	-2.8%	2.7%	14.2	11.2µM*	-24.6
Cn1cc(/C=N\NC(=O)C2COc3ccccc3O2)c2ccccc21 (stereo not given)	-2.3%	nt	?	-3.7%	nt
CCCCC/C=C\C/C=C\C/C=C\CCCCC(=O)NCCCC(=O)O	2.9%	nt	nt	-2.6%	nt
COc1ccc(-c2nc3cnc(N(C)C)nc3n(-c3ccccc3)c2=O)cc1	nt	-4.0%	nt	-5.2%	nt
Cc1cccc(Cn2c(COc3ccc(Cl)cc3)nc3ccccc32)c1	nt	nt	nt	nt	0.7
COc1ccc(Oc2c(C(F)(F)F)oc3c(CN4CCCC(C)C4)c(O)ccc3c2=O)cc1 (stereo not given)	nt	nt	nt	nt	-2.8
Cc1ccc(-c2cc(C(=O)NCc3cnn(C)c3)c3cc(Br)ccc3n2)cc1	-2.6%	nt	-25.5	?	-2.7
CCN(CC)c1ccc(/C=N/NC(=S)NCc2ccccc2)cc1	25.1µM*	?	43.7	16.2%[38.3 µM]	7.4
CC1CCN(c2ccc(NC(=S)NC(=O)c3ccc(-c4cccc([N+](=O)[O-])c4)o3)cc2)CC1	-18.0%	?	6.1	34.3%[38.3 µM]	9.2
Clc1ccc(CSCCc2ccncc2)cc1Cl	0.3%[11.4 µM]	4.3%[11.4 µM]	nt	2.3%	nt
COc1cc(S(=O)(=O)N2CCN(Cc3ccc4c(c3)OCO4)CC2)c(C)cc1C	-6.5%	nt	-119.3*	10.8%	0.9
Fc1cccc(-n2ncc(-c3nnnn3-c3ccccc3)c2C(F)(F)F)c1	4.5%	nt	-84.4*	12.4%	5.5
CCCCC/C=C\C[C@@H](O)/C=C/C=C\C/C=C\CCCC(=O)O	1.0%	nt	nt	-3.5%	nt
Cc1ccnc(SCc2cc(=O)c(OC(=O)c3ccc(Br)o3)co2)n1	-5.8%	nt	-82.6*	-3.9%	-9.8
O=C(CSc1nc2ccsc2c(=O)n1Cc1ccc(C(=O)O)cc1)NCc1ccco1	-2.1%	nt	-113.4*	-2.3%	nt
SMILES	ALOX12 inhib	ALOX15B inhib	PNC assembly inh	IMPase Li inh	IMPase inh
CCCn1c(=N)c(C(=O)NC2CCCC2)cc2c(=O)n3cc(C)ccc3nc21	nt	nt	nt	nt	-9.2
O=C(CSc1nnc(SCc2cccc3ccccc23)s1)N/N=C/c1c[nH]c2ccccc12	-4.3%	nt	9.4	1.5%	-1.3
Cc1ccc(NC(=O)c2c(NC(=O)c3ccco3)sc3c2CCC(C(C)(C)C)C3)c(C)c1 (stereo not given)	nt	nt	nt	nt	-2.6
O=C(O)CCCCn1c(SCc2cc(=O)n3cc(Cl)ccc3n2)nc2ccsc2c1=O	-4.8%	nt	?	-5.4%	nt
COC(=O)c1cc(Br)c(=O)n(-c2ccccn2)c1	-4.6%	7.4%	-4.0	-11.3%[38.3 µM]	-22.0
CCCC1(C(=O)O)NC(c2ccccc2O)C2C(=O)N(Cc3ccccc3)C(=O)C21 (stereo not given)	-12.2%	11.8%	-110.3*	4.5%[38.3 µM]	7.5
O=C(Cn1[nH]c(=O)c2ccccc2c1=O)OCC(=O)N1CCc2ccccc2C1	1.4%	0.5%	43.9	-3.1%[38.3 µM]	0.2
CCn1c(CSc2nc3ccccc3[nH]2)n[nH]c1=S	2.7%	6.9%[2.29 µM]	-122.4*	4.1%[38.3 µM]	-2.5
O=C(NCc1ccco1)C1CC2CCC1C2 (stereo not given)	-2.7%	1.5%	-9.7	13.0%[38.3 µM]	-9.2
CCOC(=O)C1C(=O)CC(C)(O)C(C(=O)OCC)C1c1ccc(N(CC)CC)cc1 (stereo not given)	2.3%	nt	-118.9*	15.4%	11.9
c1ccc(-c2cc3c(nn2)CCc2nonc2-3)cc1	3.6%	6.5%[2.29 µM]	-102.4*	5.7%[38.3 µM]	3.8
CN1CCN(C(CNS(=O)(=O)c2ccc(F)cc2)c2cccnc2)CC1 (stereo not given)	-0.5%	nt	-100.0*	2.4%	-12.1
C[C@H]1CN(S(=O)(=O)c2cccc3cnccc23)CCN1	-4.2%	8.0%	nt	nt	-4.5
CC1=CC(c2ccccc2)n2nc(N3C(=O)CCC3=O)nc2N1 (stereo not given)	0.9%	nt	-94.1*	5.1%	?
CN1c2cccc3cccc(c23)N(C)C1(C)C	-20.5%	15.8µM*	39.6	0.7%[38.3 µM]	15.3
COc1ccc(C(=O)N2CCC3(CCCN(Cc4cc(C(F)(F)F)cc(C(F)(F)F)c4)C3)CC2)cc1	-0.4%	24.7%	nt	10.4%	nt
Clc1cc2c(c(Cn3cnc4ccccc43)c1)OCOC2	2.2%	nt	-100.0*	6.0%	-8.8
O=C(NC(=S)Nc1ccc(NC(=O)c2ccco2)cc1)c1ccccc1	1.5%	nt	-88.0*	-6.2%	nt
C=CCNc1nc(Cl)ncc1F	-5.0%	nt	-119.3*	8.3%	-4.1
O=C(COC(=O)c1n[nH]c2ccccc12)NC(=O)NC1CCCCC1	-5.3%	-10.3%	-126.9*	-0.7%[38.3 µM]	-7.0
Cc1ccc(/C(O)=C2\C(=O)C(=O)N(c3cc(C)on3)C2c2cccc(Br)c2)cc1 (stereo not given)	4.9%	31.9%	-6.3	?	-9.6
O=C(O)c1cc2c(cc1S(=O)(=O)O)[C@H]1[C@@H](C3[C@H]2[C@@]2(Cl)C(Cl)=C(Cl)C3(Cl)C2(Cl)Cl)[C@]2(Cl)C(Cl)=C(Cl)C1(Cl)C2(Cl)Cl (stereo not given in full)	nt	nt	nt	-7.8%	nt
CN1CCN(c2ncc3nc(-c4ccccc4)c(=O)n(Cc4ccc(F)cc4)c3n2)CC1	-1.2%	16.2%	nt	14.4%	nt
O=C(CS(=O)(=O)c1cn(Cc2ccc(F)cc2)c2ccccc12)N1CCCCC1	-0.3%	nt	-100.0*	7.8%	-12.9
Clc1ccc(-c2nc(N3CCCCC3)nc3ccccc23)cc1	0.2%	nt	-100.0*	9.5%	-0.6
